Screening data as filed in PubChem BioAssay.
Rows were chosen to be rich in hits. Some 4% of all compounds tested hit in one or more screens of this group.
Beta apoptosis: blocks beta cell apoptosis; AID 435005; INS-1E cytokine-induced death, ATP luminescence, 48 h; percent of positive-control rescue, neutral wells zero; 300,000 tested, 0.8% active; protection from apoptosis, % (concentration not given with the values);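 active = Every replicate reaches about 75%, or at least half do and their mean reaches it too, limit read from the data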;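 also: 0% = cytokine-treated negative control wells and 100% = positive control rescue; higher means more ATP so stronger rescue from cytokine killing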
Gli-Sufu block: blocks Gli-Sufu signaling in a luciferase reporter; Sufu-KO-LIGHT fibroblasts, Gli luciferase reporter luminescence; inhibition, % at 5 µM; 340,000 tested, 0.74% active; AID 588413;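 active = inhibition above about 55%, limit read from the data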;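 also: 0% = DMSO-treated cells and 100% = wells with medium but no cells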
697 NFkB inh: inhibitors of the PMA/ionomycin-induced NF-kB reporter in 697 B cells; AID 435022; 697 B-cell NF-kB luciferase reporter, 16 h; 330,000 tested, 0.33% active; inhibition, % at 4 µM; in the data active = inhibition above about 35%
Mdm2 MdmX PPI: inhibitors of human Mdm2/MdmX interaction; O15151+Q00987; SaOS-2 split-luciferase Mdm2/MdmX complementation, luminescence; inhibition, % at 8 µM; 330,000 tested, 3% active; AID 485346;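 active = inhibition of at least 50% at 8 µM in the primary screen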
Target sequence (O15151 whole entry, looked up): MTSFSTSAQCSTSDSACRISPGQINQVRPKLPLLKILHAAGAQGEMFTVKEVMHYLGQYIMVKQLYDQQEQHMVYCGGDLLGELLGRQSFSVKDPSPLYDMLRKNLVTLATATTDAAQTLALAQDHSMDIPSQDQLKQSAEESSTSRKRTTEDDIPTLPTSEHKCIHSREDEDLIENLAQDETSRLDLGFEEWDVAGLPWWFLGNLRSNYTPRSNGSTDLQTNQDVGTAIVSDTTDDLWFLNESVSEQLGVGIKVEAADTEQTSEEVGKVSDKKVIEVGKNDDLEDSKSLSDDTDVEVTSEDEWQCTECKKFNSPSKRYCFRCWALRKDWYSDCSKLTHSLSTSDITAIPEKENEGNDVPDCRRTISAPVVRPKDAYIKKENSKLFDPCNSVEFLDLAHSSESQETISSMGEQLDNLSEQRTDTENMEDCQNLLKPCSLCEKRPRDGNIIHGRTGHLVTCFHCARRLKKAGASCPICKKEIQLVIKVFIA
Target sequence (Q00987 whole entry, looked up): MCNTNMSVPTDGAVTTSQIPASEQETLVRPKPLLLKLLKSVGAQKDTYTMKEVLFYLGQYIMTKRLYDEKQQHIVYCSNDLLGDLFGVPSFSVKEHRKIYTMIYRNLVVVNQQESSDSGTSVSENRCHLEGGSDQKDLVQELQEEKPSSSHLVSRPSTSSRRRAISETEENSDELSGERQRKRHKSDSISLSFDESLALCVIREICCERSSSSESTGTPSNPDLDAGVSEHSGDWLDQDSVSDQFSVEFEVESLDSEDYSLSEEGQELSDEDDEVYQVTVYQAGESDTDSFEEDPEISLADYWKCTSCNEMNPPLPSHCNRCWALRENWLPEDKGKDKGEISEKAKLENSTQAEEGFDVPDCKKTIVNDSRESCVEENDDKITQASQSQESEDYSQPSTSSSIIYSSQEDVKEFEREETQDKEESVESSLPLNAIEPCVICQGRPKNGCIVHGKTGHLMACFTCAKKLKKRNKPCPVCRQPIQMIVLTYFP
Jurkat NFkB inh: inhibitors of the PMA/ionomycin-induced NF-kB reporter in Jurkat cells. PMA/ionomycin-induced NF-kB luciferase reporter, luminescence. inhibition, % at 4 µM. 330,000 tested, 0.53% active. AID 435003; in the data active = inhibition above about 50%
* hit, by the source's call.

`C[C@@H]1O[C@@H](OCCC(=O)O)[C@H](O)C[C@H]1O` gave Beta apoptosis -1, Gli-Sufu block 20, 697 NFkB inh 13, Mdm2 MdmX PPI 10 and Jurkat NFkB inh 5.
For O=C(Nc1ccccc1)Nc1cccc(C(F)(F)F)c1 the results were Beta apoptosis 26, Gli-Sufu block -7, 697 NFkB inh 3, Mdm2 MdmX PPI 29 and Jurkat NFkB inh -23.
`Cc1ccc(-c2csc3nc4cc(C(N)=O)ccc4c(=O)n23)cc1` gave Beta apoptosis -7, Gli-Sufu block 1, 697 NFkB inh -27, Mdm2 MdmX PPI -5 and Jurkat NFkB inh -8.
`CC(C)(C)/C(O)=C(/C#N)c1nc2ccccc2[nH]1` gave Beta apoptosis 14, Gli-Sufu block 2, 697 NFkB inh -9, Mdm2 MdmX PPI -9 and Jurkat NFkB inh -7.
`CC(C)c1cccc(C(C)C)c1OC(=O)[C@H]1OC(C(C)(C)C)=C[C@@H]1c1ccccc1` gave Beta apoptosis 111*, Gli-Sufu block 2, 697 NFkB inh 12, Mdm2 MdmX PPI 1 and Jurkat NFkB inh 14.
`CN(C)S(=O)(=O)N1CCC(n2nccc2NC(=O)CCCc2ccccc2)CC1` gave Beta apoptosis -3, Gli-Sufu block -5, 697 NFkB inh 14, Mdm2 MdmX PPI 31 and Jurkat NFkB inh 16.
For O=C(Nc1ccc(N2CCN(C(=O)c3ccc(Cl)cc3)CC2)cc1)c1cccnc1 the results were Beta apoptosis 104*, Gli-Sufu block 0, 697 NFkB inh 8, Mdm2 MdmX PPI 25 and Jurkat NFkB inh -1.
`CS(=O)(=O)c1nc(-c2ccccc2)cc(C(F)(F)F)n1` gave Beta apoptosis 108*, Gli-Sufu block 23, 697 NFkB inh -103, Mdm2 MdmX PPI -32 and Jurkat NFkB inh 31.
For COC(=O)C1CCN(C(=O)c2cc(-c3ccc(Cl)s3)nc3ccccc23)CC1 the results were Beta apoptosis 101*, Gli-Sufu block 1, 697 NFkB inh 22, Mdm2 MdmX PPI 40 and Jurkat NFkB inh 0.
`COc1ccc(N=[N+]([O-])c2ccc(OC)cc2)cc1` gave Gli-Sufu block -94.
Screening CNc1nc2cc([N+](=O)[O-])c([N+](=O)[O-])cc2nc1NC returned Beta apoptosis 98* and Gli-Sufu block 84*.
`COc1ccc(CNS(=O)(=O)c2ccc3c(c2)NC(=O)CS3)cc1` gave Beta apoptosis -3, Gli-Sufu block -2, 697 NFkB inh -13, Mdm2 MdmX PPI -15 and Jurkat NFkB inh 0.
Screening C#Cc1ccc(CN2CCN(CCCc3ccccc3)C(CCO)C2)cc1 (configuration not stated) returned Beta apoptosis 2, Gli-Sufu block 31, 697 NFkB inh -36, Mdm2 MdmX PPI -12 and Jurkat NFkB inh -26.
`CC1=CC(C)(C)N(C(=O)CSc2nnc(-c3ccc(C)cc3)o2)c2ccc(C)cc21` gave Beta apoptosis 82*, Gli-Sufu block 32, 697 NFkB inh -4, Mdm2 MdmX PPI 40 and Jurkat NFkB inh -1.
CCOC(=O)c1cnc(-n2nc(C)cc2C)nc1Nc1ccc(O)cc1 was read as Beta apoptosis 119*, Gli-Sufu block 49, 697 NFkB inh -68, Mdm2 MdmX PPI 15 and Jurkat NFkB inh 21.
For CC(Sc1ncc(C(F)(F)F)cc1Cl)C(=O)NCC1CCCO1 (configuration not stated) the results were Beta apoptosis -6, Gli-Sufu block -9, 697 NFkB inh 13, Mdm2 MdmX PPI 5 and Jurkat NFkB inh 2.
Screening COc1cc(-c2nc3ccc(C)cn3c2NCc2ccccc2)ccc1-c1cccc(Cl)c1 returned Beta apoptosis 102*, Gli-Sufu block 8, 697 NFkB inh -4, Mdm2 MdmX PPI 42 and Jurkat NFkB inh 0.
CC(C)C[C@H]1CN=C(Nc2ccccc2)N1CCc1ccc(F)cc1 was read as Beta apoptosis 90*, Gli-Sufu block 10, 697 NFkB inh -7, Mdm2 MdmX PPI 29 and Jurkat NFkB inh 17.
COc1ccc(C/C(N)=N/n2cnnc2)cc1Cl was read as Beta apoptosis 0, Gli-Sufu block 2, 697 NFkB inh 7, Mdm2 MdmX PPI 10 and Jurkat NFkB inh 4.
`Cc1csc2c(N3CCN(C(=O)c4ccc(C(C)(C)C)cc4)CC3)ncnc12` gave Beta apoptosis 116*, Gli-Sufu block 8, 697 NFkB inh -14, Mdm2 MdmX PPI 3 and Jurkat NFkB inh 6.
COc1cccc2c1C(=O)c1c(O)c3c(c(O)c1C2=O)CC(O)(C(C)=O)CC3OC1CC(N(C)C)C(O)C(C)O1 (configuration not stated) was read as Gli-Sufu block 69*.
Screening COc1ccc(-c2csc(N(CCCN(C)C)C(=O)c3ccc(C)cc3)n2)cc1 returned Beta apoptosis -20, Gli-Sufu block 41, 697 NFkB inh -7, Mdm2 MdmX PPI 26 and Jurkat NFkB inh 4.
For CC(C(=O)N1CCc2ccccc21)N(C)CC(=O)Nc1ccccc1Cl (configuration not stated) the results were Beta apoptosis -1, Gli-Sufu block 2, 697 NFkB inh 21, Mdm2 MdmX PPI 2 and Jurkat NFkB inh -3.
For COCCNc1nc(C)cc(-c2cc(C(=O)NCc3ccccc3)on2)n1 the results were Beta apoptosis 1, Gli-Sufu block -4, 697 NFkB inh 13, Mdm2 MdmX PPI 22 and Jurkat NFkB inh -6.
COc1ccc(-c2nc(CSCC(=O)NC3CCN(Cc4ccccc4)CC3)c(C)o2)cc1OC was read as Beta apoptosis -8, Gli-Sufu block 39, 697 NFkB inh -26, Mdm2 MdmX PPI 23 and Jurkat NFkB inh 11.
`O=C(Cc1cccs1)N/N=C\c1ccc([N+](=O)[O-])s1` gave Beta apoptosis 94*, Gli-Sufu block 5, 697 NFkB inh -10, Mdm2 MdmX PPI 41 and Jurkat NFkB inh 22.
COc1ccc(CNc2ncnc3c2[nH]c2cc(OC)c(OC)cc23)cc1 was read as Beta apoptosis -2, Gli-Sufu block 4, 697 NFkB inh 0, Mdm2 MdmX PPI 21 and Jurkat NFkB inh 0.
O=C(CSc1nnc(NC(=O)c2c(F)cccc2F)s1)NCc1ccc(F)cc1 was read as Gli-Sufu block -2, 697 NFkB inh 6, Mdm2 MdmX PPI 3 and Jurkat NFkB inh -3.
`CC(C)(C)c1ccccc1NC(=O)c1c(O)c2cccc3c2n(c1=O)CC3` gave Beta apoptosis 3, 697 NFkB inh -20, Mdm2 MdmX PPI 12 and Jurkat NFkB inh -12.
`Fc1ccc(N2CCN(Cc3c[nH]c4ccccc34)CC2)cc1` gave Beta apoptosis 91*, 697 NFkB inh 14, Mdm2 MdmX PPI 9 and Jurkat NFkB inh 9.
`CC(C)CCN1CCC(N)=NC1=O` gave Gli-Sufu block 0.
`CCCCNc1c(-c2ccc(-c3cccc(Cl)c3)cc2)nc2ccccn12` gave Beta apoptosis 110*, Gli-Sufu block -34, 697 NFkB inh -29, Mdm2 MdmX PPI -43 and Jurkat NFkB inh -33.
COc1ccc2c(c1)C1C=CCC1C(c1cc3c(cc1Br)OCO3)N2 (configuration not stated) was read as Beta apoptosis -5, Gli-Sufu block 0, 697 NFkB inh 20, Mdm2 MdmX PPI 47 and Jurkat NFkB inh 4.
